Reference: PubChem BioAssay (NCI)
Compounds without any hit were thinned out: in the full panel of roughly 83,000, 20% have a hit.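 Growth was measured after 48 h exposure to one concentration of compound in 96-well plates. Values under 10 count as active.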 Active and inactive are the calls of the source.

Each molecule was assayed on SN12C renal (assay: NCI-60 one-dose screen, 48 h (100 = growth as untreated, 0 = no growth, -100 = all killed)). Conditions: 10 µM unless noted.
C#CCNC(=O)c1cccc2c1cc(C)n2-c1nc2c(c(NCc3ccccc3)n1)CCCC2 was tested, and the growth was -41.3% (active). COc1ccccc1NC(=O)C1CC(c2ccc(F)cc2)=NO1 (configuration not stated) was tested, and the growth was 96.3% (inactive). For O=C1Nc2cc(-c3ccc(NC(=O)c4ccccc4)cc3)ccc2/C1=C/c1ccc[nH]1, the growth was 101% (inactive). With C=CC(=O)N[C@@H](/C=C/C(=O)OCC)Cc1ccc(-c2cc(Cl)cc(Cl)c2)cc1 the growth was 3.95% (active). Cc1ccc(NC(=O)c2cc(-c3nc4ccccc4s3)c(=O)n(NS(=O)(=O)c3ccc(Cl)cc3)c2N)cc1 was tested, and the growth was 101% (inactive). In the case of O=C1Nc2cc(-c3ccc(NC(=O)C4CC4)cc3)ccc2/C1=C/c1ccc[nH]1, the growth is reported as 97.8% (inactive). For O=S(=O)(NCCNc1nccc(-c2c(-c3cccc(F)c3)nc3sccn23)n1)c1ccccc1, the growth was 40.3% (inactive). In the case of O=C(NCCNc1nccc(-c2c(-c3cccc(F)c3)nc3sccn23)n1)c1ccc(Cl)cc1, the growth is reported as 52.5% (inactive). COc1cc2oc(-c3cccc(C(=O)Nc4ccc(Cl)cc4)c3)cc(=O)c2c(O)c1OC was tested, and the growth was 41.5% (inactive). In the case of O=C1OC(Cc2ccccc2)C1c1ccccc1 (configuration not stated), the growth is reported as 97.7% (inactive). For CC(=O)Nc1ccc(-n2cnc3cc(-c4ccc(OCCN5CCCCC5)cc4)ccc32)cc1, the growth was 67.1% (inactive). In the case of O=C(N/N=C/c1ccc(Oc2ccccc2)cc1)c1cnn2c1NC(c1ccccc1)C2 (configuration not stated), the growth is reported as 71.8% (inactive). With CCN(CC)CC[n+]1cc2cc(OC)c(OC)cc2c2ccc3cc4c(cc3c21)OCO4 the growth was 3.54% (active). For O=Cc1cc2ccccc2nc1Oc1ccc(C(F)(F)F)cc1, the growth was 70.5% (inactive). With Cc1cc2nc3c4cc(C=O)ccc4n(CCN(C)C)c3nc2cc1C the growth was 20.5% (inactive). N#Cc1cccc(-c2ccc3c(c2)NC(=O)/C3=C\c2ccc[nH]2)c1 was tested, and the growth was 87.6% (inactive). For CCc1c(Cl)nc(N)nc1Nc1ccc(C)c(C)c1, the growth was 99.9% (inactive). In the case of COc1cc(NC(C)CCCNC(=O)CCC(=O)NCCCNCCCCCCCCCCNCCCNC(=O)CCC(=O)NCCCC(C)Nc2cc(OC)cc3cccnc23)c2ncccc2c1 (configuration not stated), the growth is reported as 41.3% [8 µM] (inactive). With Cc1ccccc1NS(=O)(=O)c1cccc(C(=O)Nc2ccc(Br)cc2)c1 the growth was 42.9% [25 µM] (inactive). For COc1cc(/C=C\C(=O)O)ccc1OCc1ccccc1, the growth was 95% (inactive). In the case of CCCCCCCCOc1ccc(/C=N/Nc2cc(C)nc3ccc(Br)cc23)cc1, the growth is reported as 68.2% (inactive). S=c1cc(S)c2cc(Br)ccc2[nH]1 was tested, and the growth was 98.8% (inactive). CCOC(=O)CSc1nc2ccccc2c(=O)n1Cc1ccc(S(N)(=O)=O)cc1 was tested, and the growth was 99.5% (inactive). C=C1C(=O)O[C@H]2[C@H]1CC/C(COC(=O)NCc1c[nH]c3ccc(Cl)cc13)=C\CC[C@@]1(C)O[C@@H]21 was tested, and the growth was -60.1% (active).

The molecules below were run on UO-31 renal in the same assay as above. Conditions: 10 µM unless noted.
In the case of COc1ccc(C/C(=C(\C)c2ccc(OCCN3CCCC3)cc2)c2ccc(OCCN3CCCC3)cc2)cc1, the growth is reported as 53.4% (inactive). In the case of CCOC(=O)Oc1c(OC)cc(C(=O)c2ccc(OC)c(O)c2OC)cc1OC, the growth is reported as 46.9% (inactive). With CCCCOc1ccc(/C(C)=N/Nc2cc(C)nc3ccc(Br)cc23)cc1 the growth was 67.7% (inactive). O=[N+]([O-])c1cc(Br)c2cccc3c2c1CC3 was tested, and the growth was 90.8% (inactive). CC(Oc1ccc(C(=O)O)cc1C(F)(F)F)c1ccc(Oc2ccccc2)cn1 (configuration not stated) was tested, and the growth was 79.2% (inactive). CCN1CCN(CCNc2nccc(-c3c(-c4cccc(OC)c4)nc4occn34)n2)S1(=O)=O was tested, and the growth was 91.9% (inactive). For Cn1c2ccccc2c2c3c(c4c5ccccc5n(C)c4c21)C(=O)OC3, the growth was 61% (inactive). With COc1cc2c(cc1OC)C(=O)/C(=C/c1cc(C)c(O)c(C)c1)S2 the growth was 54.8% (inactive). With O=C(/C=C/c1ccc(F)cc1)c1ccc(NC(=O)N2CCN(c3cc4c(cc3F)c(=O)c(C(=O)O)cn4C3CC3)CC2)cc1 the growth was 77.9% (inactive). In the case of O=C1c2ccc3c4c(ccc(c24)C(=O)N1CCCNCc1ccccc1Cl)C(=O)N(CCCNCc1ccccc1Cl)C3=O, the growth is reported as -35% (active). In the case of Cc1cccc(NC(=O)Nc2ccc(-n3cnc4cc(-c5ccc(O)cc5)ccc43)cc2)c1, the growth is reported as 27.2% (inactive). With c1ccc(-c2cn3c(ccc4ccccc43)n2)cc1 the growth was 48.9% (inactive). With COc1cc2oc(-c3cccc(C(=O)Nc4ccccc4)c3)cc(=O)c2c(O)c1OC the growth was 59.7% (inactive). With Cc1ccc(/C=N/NC(=O)CSc2nc3ccccc3c(=O)n2Cc2ccc(S(N)(=O)=O)cc2)cc1 the growth was 80.8% (inactive). With C#CCNC(=O)c1cccc2c1cc(C)n2-c1nc2c(c(NCc3ccccc3)n1)CCCC2 the growth was -63.8% (active). With COc1ccccc1NC(=O)C1CC(c2ccc(F)cc2)=NO1 (configuration not stated) the growth was 82.9% (inactive). With O=C1Nc2cc(-c3ccc(NC(=O)c4ccccc4)cc3)ccc2/C1=C/c1ccc[nH]1 the growth was 71.6% (inactive). For C=CC(=O)N[C@@H](/C=C/C(=O)OCC)Cc1ccc(-c2cc(Cl)cc(Cl)c2)cc1, the growth was 14.2% (inactive). For Cc1ccc(NC(=O)c2cc(-c3nc4ccccc4s3)c(=O)n(NS(=O)(=O)c3ccc(Cl)cc3)c2N)cc1, the growth was 83.9% (inactive). In the case of O=C1Nc2cc(-c3ccc(NC(=O)C4CC4)cc3)ccc2/C1=C/c1ccc[nH]1, the growth is reported as 80.2% (inactive). With O=S(=O)(NCCNc1nccc(-c2c(-c3cccc(F)c3)nc3sccn23)n1)c1ccccc1 the growth was 15.4% (inactive). In the case of O=C(NCCNc1nccc(-c2c(-c3cccc(F)c3)nc3sccn23)n1)c1ccc(Cl)cc1, the growth is reported as 28.1% (inactive). With COc1cc2oc(-c3cccc(C(=O)Nc4ccc(Cl)cc4)c3)cc(=O)c2c(O)c1OC the growth was 47% (inactive). With O=C1OC(Cc2ccccc2)C1c1ccccc1 (configuration not stated) the growth was 89% (inactive). In the case of CC(=O)Nc1ccc(-n2cnc3cc(-c4ccc(OCCN5CCCCC5)cc4)ccc32)cc1, the growth is reported as 56.3% (inactive). For O=C(N/N=C/c1ccc(Oc2ccccc2)cc1)c1cnn2c1NC(c1ccccc1)C2 (configuration not stated), the growth was 60.7% (inactive). With CCN(CC)CC[n+]1cc2cc(OC)c(OC)cc2c2ccc3cc4c(cc3c21)OCO4 the growth was 8.71% (active). For O=Cc1cc2ccccc2nc1Oc1ccc(C(F)(F)F)cc1, the growth was 35.1% (inactive). For Cc1cc2nc3c4cc(C=O)ccc4n(CCN(C)C)c3nc2cc1C, the growth was -28.6% (active). With N#Cc1cccc(-c2ccc3c(c2)NC(=O)/C3=C\c2ccc[nH]2)c1 the growth was 65.6% (inactive). CCc1c(Cl)nc(N)nc1Nc1ccc(C)c(C)c1 was tested, and the growth was 90.8% (inactive). COc1cc(NC(C)CCCNC(=O)CCC(=O)NCCCNCCCCCCCCCCNCCCNC(=O)CCC(=O)NCCCC(C)Nc2cc(OC)cc3cccnc23)c2ncccc2c1 (configuration not stated) was tested, and the growth was 96.3% [8 µM] (inactive). For Cc1ccccc1NS(=O)(=O)c1cccc(C(=O)Nc2ccc(Br)cc2)c1, the growth was 22.8% [25 µM] (inactive). With COc1cc(/C=C\C(=O)O)ccc1OCc1ccccc1 the growth was 81.4% (inactive). With CCCCCCCCOc1ccc(/C=N/Nc2cc(C)nc3ccc(Br)cc23)cc1 the growth was 64.7% (inactive). For S=c1cc(S)c2cc(Br)ccc2[nH]1, the growth was 86.8% (inactive). In the case of CCOC(=O)CSc1nc2ccccc2c(=O)n1Cc1ccc(S(N)(=O)=O)cc1, the growth is reported as 84.3% (inactive). In the case of C=C1C(=O)O[C@H]2[C@H]1CC/C(COC(=O)NCc1c[nH]c3ccc(Cl)cc13)=C\CC[C@@]1(C)O[C@@H]21, the growth is reported as -99.6% (active).
